Test [1] in a line: qHTS for Inhibitors of the vitamin D receptor (VDR): Hit Validation using a Texas Red Assay (AID 602201). Note: potency is the fitted concentration of half-maximal effect. A digest of the protocol:
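Fluorescence polarization with 1.5 uM VDR-LBD, LG19078 and 7 nM Texas Red (final). After 2 hours at ambient temperature, read at Ex 595 nm/Em 615 nm.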
A general note: Quantitative high-throughput screening tests each substance at several concentrations.

The target of test [2] is Vitamin D3 receptor (Homo sapiens) (UniProt P11473). Briefly: qHTS for Inhibitors of the vitamin D receptor (VDR): Hit Validation using a Beta-Lactamase Assay (AID 602202). Note: potency is the fitted concentration of half-maximal effect. A digest of the protocol: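 Stably transfected HEK293 cells expressing VDR-GAL4 DNA-binding domain fusion with UAS-driven beta-lactamase reporter, activated by agonist LG190178; compounds incubated 18 h, then FRET beta-lactam substrate 2 h; cleaved substrate read at 447 nm emission.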

Test [3] addresses Tumor susceptibility gene 101 protein (Homo sapiens) (UniProt Q99816). Briefly: qHTS Assay for Iinhibitors of HIV-1 Budding by Blocking the Interaction of PTAP/TSG101: Hit Validation (AID 651600). Note: potency is the fitted concentration of half-maximal effect; nearly all actives have a fitted effect of over 70% in size. The essentials:
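Measuring PTAP–Tsg101 interaction by FP: protein at 10 uM and fluorescent peptide at 50 nM (final), buffer 10 mM HEPES pH 7.5 with 0.15 M NaCl, 3 mM EDTA, 0.1 mM TCEP, 0.01% Tween 20; 20 min incubation, r.t.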

The target of test [4] is 3',5'-cyclic-AMP phosphodiesterase 4B (Homo sapiens) (UniProt Q07343). Briefly: qHTS Assay for Inhibitors of PDE-IV (AID 607; active = well fitted activation curve with a large enough effect in the main read-out, with a control signal flat, not every such curve was filed as active). The essentials:
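ACTOne HEK293 cells carry a modified cAMP-gated CNG channel and express endogenous PDE4; plated 1000 cells/well, compounds up to 22.9 uM final. Membrane-potential dye fluorescence (ex 535/em 590) was read; parental cells received 10 uM forskolin + 100 uM RO 20-1724.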

For test [5], the target named is DNA polymerase iota (Homo sapiens) (UniProt Q9UNA4). Briefly: qHTS for Inhibitors of Polymerase Iota: Confirmatory Assay for Cherry-picked Compounds (AID 720496). Note: potency is the fitted concentration of half-maximal effect. The settings on record: Pol iota primer extension, TAMRA/BHQ fluorescence. A digest of the protocol: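 Recombinant human Pol iota (10 nM) was preincubated with compound for 15 min at room temperature, then 50 nM final primer/template substrate was added; the substrate carried a TAMRA-labeled reporter strand and a BHQ-2-quenched template. Fluorescence was read at 0 and 10 min.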

In test [6] the target is Bifunctional 3'-5' exonuclease/ATP-dependent helicase WRN (Homo sapiens) (UniProt Q14191). Briefly: qHTS for Inhibitors of WRN Helicase: Confirmatory Assay for Cherry-picked Compounds. (AID 720497). Note: series mostly up to about 57 µM; nearly all actives have a fitted effect of over 65% in size. The essentials:
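Compound and 20 nM WRN incubated 15 min, RT. Forked duplex (100 nM) plus ATP (2 mM) added. Fluorescence monitored kinetically and normalized to controls.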

A short description of test [7]: qHTS for Inhibitors of WRN Helicase: Thiazole Orange DNA Binding Counterscreen (AID 720499).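 Note: drop in dye fluorescence marks compound binding to DNA; nearly all actives have a fitted effect of over 60% in size.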 A digest of the protocol: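 Thiazole orange displacement from unlabeled DNA (50 nM DNA, 100 nM dye) was monitored by fluorescence, ex 480/em 530 nm, following 15 min room-temperature incubation with pintool-dispensed compounds.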
For test [8], the target named is DNA polymerase eta (Homo sapiens) (UniProt Q9Y253). Briefly: qHTS for Inhibitors of Polymerase Eta: Confirmatory Assay for Cherry-picked Compounds (AID 720502). Note: potency is the fitted concentration of half-maximal effect. The settings on record: Pol eta primer extension, TAMRA/BHQ fluorescence, 10 min. The essentials:
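Plates with 10 nM enzyme and compound stood 15 min at room temperature before substrate addition (50 nM final). Displacement of the TAMRA reporter from the BHQ-2 template was tracked for 10 min.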

For test [9], the target named is RecQ-like DNA helicase BLM (Homo sapiens) (UniProt P54132). Briefly: qHTS for Inhibitors of WRN Helicase: BLM Helicase Counterscreen for WRN Inhibitors (AID 720503). Note: nearly all actives have a fitted effect of over 60% in size. The essentials: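 BLM (1 nM) was preincubated with compounds for 15 min at room temperature in Tris-HCl pH 8.0, 50 mM NaCl, 2 mM MgCl2 buffer. Unwinding started with 100 nM DNA and 2 mM ATP (final); red fluorescence was read twice, 15 min apart.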

Test [10] addresses Luciferin 4-monooxygenase (Photinus pyralis) (UniProt P08659). Briefly: Biochemical firefly luciferase enzyme assay for NPC (AID 624030).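 Note: purified P. pyralis luciferase at 10 nM with luciferin and ATP substrate; series mostly up to about 59 µM; nearly all actives have a fitted effect of over 70% in size.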 A digest of the protocol: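 Purified P. pyralis luciferase at 10 nM in 50 mM Tris Acetate (final), luminescence read within 5 minutes of enzyme addition to compounds. Activity normalised to PTC124 versus DMSO; concentration-response curves classed by r2, magnitude and activity.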

The target of test [11] is Cytochrome P450 2C9 (Homo sapiens) (UniProt P11712). Briefly: qHTS Assay for Inhibitors and Substrates of Cytochrome P450 2C9 (AID 883). Note: potency is the fitted concentration of half-maximal effect; nearly all actives have a fitted effect of over 60% in size. A digest of the protocol:
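10nM CYP2C9 + 100uM Luciferin-H (=KM), 25mM KPO4; cpd 10 min 37C; NADPH regen, 60 min 37C; stop/detect with P450 Glo-Buffer 20 min; luminescence. Norm. to 57uM sulphaphenazole as full inhibition.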

The target of test [12] is Cytochrome P450 3A4 (Homo sapiens) (UniProt P08684). Briefly: qHTS Assay for Activators of Cytochrome P450 3A4 (AID 885). Note: nearly all actives have a fitted effect of over 65% in size. The essentials:
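20nM CYP3A4 + 25uM Luciferin-PPXE (=KM), 200mM KPO4; cpd 10 min RT; NADPH regen, 60 min RT; stop w/ detection buffer, 20 min; luminescence. Normalized to 57 uM ketoconazole.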

The target of test [13] is Cytochrome P450 2C19 (Homo sapiens) (UniProt P33261). Briefly: qHTS Assay for Inhibitors and Substrates of Cytochrome P450 2C19 (AID 899). Note: potency is the fitted concentration of half-maximal effect; nearly all actives have a fitted effect of over 60% in size. The essentials: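 Luminescent read-out of luciferin formed from Luciferin-H EGE (10uM, equal to KM). Enzyme 5nM in 50mM KPO4; compound added, 10 min at 37C, then NADPH regenerating system for 60 min at 37C. Full inhibition defined by 57uM ketoconazole.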

Inconclusive results are not listed. The list shows a part of the results. Entries that show only a call come without a potency. Calls of active or inactive are those of the source. Unless noted, calls come from the whole dose curve; as a rule, active = well fitted curve in the direction sought with a large enough effect; inconclusive = small, poorly fitted or top-dose-only effect, or another doubt; inactive = no such curve, though single readings can be large; an effect the other way counts as inactive or inconclusive.

Chain of Luciferin 4-monooxygenase (Photinus pyralis) (P08659 whole entry, looked up): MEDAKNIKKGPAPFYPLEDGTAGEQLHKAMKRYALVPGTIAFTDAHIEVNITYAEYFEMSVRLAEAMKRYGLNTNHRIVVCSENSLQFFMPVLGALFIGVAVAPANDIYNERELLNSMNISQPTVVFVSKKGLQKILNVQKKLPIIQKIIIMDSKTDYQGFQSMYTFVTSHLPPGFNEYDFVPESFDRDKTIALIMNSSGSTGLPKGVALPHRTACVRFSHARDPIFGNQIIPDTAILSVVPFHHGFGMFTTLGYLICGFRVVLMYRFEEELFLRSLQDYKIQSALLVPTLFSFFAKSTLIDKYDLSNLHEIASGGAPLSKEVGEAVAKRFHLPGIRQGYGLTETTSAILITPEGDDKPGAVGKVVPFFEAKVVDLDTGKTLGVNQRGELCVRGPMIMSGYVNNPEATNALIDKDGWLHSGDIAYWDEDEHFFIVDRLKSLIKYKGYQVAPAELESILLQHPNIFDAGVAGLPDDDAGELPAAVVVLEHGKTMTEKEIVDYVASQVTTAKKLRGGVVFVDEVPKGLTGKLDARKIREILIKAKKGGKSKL
Chain of Vitamin D3 receptor (Homo sapiens) (P11473 whole entry, looked up, the tested form may be a part): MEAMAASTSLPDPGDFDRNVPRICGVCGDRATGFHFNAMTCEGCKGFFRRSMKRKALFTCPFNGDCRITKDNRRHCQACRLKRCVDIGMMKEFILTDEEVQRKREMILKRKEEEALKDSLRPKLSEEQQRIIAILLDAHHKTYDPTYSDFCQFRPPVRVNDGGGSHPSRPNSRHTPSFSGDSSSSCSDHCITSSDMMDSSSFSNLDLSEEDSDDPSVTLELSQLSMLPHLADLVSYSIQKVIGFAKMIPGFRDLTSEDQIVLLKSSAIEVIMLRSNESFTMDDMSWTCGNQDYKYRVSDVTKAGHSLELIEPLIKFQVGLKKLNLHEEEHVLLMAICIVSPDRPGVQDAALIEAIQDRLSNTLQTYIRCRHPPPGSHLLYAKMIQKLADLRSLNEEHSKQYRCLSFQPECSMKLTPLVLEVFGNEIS
Chain of 3',5'-cyclic-AMP phosphodiesterase 4B (Homo sapiens) (Q07343 whole entry, looked up): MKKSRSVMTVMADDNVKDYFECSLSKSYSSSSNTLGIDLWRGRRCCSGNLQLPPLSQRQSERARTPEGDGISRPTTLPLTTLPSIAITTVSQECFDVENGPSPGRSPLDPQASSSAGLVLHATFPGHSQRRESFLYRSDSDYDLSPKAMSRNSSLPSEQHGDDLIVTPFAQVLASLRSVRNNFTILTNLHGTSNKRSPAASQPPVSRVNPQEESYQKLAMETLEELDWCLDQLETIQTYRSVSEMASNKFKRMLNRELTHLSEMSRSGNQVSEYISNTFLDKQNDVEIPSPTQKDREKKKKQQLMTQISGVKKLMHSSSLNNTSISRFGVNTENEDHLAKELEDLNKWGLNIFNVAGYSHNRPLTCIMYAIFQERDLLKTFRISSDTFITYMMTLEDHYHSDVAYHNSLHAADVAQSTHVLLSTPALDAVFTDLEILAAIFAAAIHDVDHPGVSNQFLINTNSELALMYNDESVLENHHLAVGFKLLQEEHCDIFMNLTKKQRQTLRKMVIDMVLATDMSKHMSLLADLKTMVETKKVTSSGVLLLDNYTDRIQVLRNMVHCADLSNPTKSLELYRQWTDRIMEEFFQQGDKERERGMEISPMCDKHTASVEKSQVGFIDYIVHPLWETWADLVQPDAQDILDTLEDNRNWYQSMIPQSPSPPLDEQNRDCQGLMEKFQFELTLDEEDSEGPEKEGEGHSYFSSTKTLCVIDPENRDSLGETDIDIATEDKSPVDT
Chain of RecQ-like DNA helicase BLM (Homo sapiens) (P54132 whole entry, looked up): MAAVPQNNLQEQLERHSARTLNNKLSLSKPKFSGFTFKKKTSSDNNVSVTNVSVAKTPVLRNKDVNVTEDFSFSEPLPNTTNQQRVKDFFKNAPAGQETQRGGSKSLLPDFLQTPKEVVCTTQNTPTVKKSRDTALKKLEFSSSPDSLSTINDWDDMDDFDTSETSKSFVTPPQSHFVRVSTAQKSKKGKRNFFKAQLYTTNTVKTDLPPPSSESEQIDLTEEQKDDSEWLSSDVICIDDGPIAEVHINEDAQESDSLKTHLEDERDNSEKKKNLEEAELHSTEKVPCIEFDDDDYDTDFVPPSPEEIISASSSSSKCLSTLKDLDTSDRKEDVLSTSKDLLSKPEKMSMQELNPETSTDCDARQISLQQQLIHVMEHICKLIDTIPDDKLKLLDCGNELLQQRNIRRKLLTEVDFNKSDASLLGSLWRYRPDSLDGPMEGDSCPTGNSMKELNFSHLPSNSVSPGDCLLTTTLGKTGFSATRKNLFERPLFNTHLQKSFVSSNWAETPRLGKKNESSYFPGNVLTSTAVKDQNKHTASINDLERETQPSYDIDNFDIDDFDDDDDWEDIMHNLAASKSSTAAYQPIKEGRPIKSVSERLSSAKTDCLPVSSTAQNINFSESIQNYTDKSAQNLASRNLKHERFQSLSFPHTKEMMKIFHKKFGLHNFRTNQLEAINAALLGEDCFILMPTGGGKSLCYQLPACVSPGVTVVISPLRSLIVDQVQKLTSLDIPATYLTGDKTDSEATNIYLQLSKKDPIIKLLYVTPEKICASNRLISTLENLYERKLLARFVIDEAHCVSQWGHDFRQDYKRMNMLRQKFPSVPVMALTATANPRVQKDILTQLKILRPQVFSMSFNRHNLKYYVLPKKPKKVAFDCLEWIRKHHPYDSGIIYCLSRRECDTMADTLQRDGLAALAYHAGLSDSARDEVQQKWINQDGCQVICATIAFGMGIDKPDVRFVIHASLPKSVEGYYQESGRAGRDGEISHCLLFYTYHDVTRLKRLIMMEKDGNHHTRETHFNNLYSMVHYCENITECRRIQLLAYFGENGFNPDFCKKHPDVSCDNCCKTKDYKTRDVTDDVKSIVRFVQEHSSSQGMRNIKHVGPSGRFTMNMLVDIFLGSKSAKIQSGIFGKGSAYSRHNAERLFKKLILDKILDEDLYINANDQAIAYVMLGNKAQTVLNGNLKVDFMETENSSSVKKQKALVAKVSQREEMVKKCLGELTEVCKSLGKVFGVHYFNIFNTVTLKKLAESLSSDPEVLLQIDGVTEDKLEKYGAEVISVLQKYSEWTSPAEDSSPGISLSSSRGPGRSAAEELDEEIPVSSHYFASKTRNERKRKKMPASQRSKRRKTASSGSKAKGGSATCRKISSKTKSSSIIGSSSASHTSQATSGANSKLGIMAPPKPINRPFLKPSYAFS
Chain of Bifunctional 3'-5' exonuclease/ATP-dependent helicase WRN (Homo sapiens) (Q14191 whole entry, looked up): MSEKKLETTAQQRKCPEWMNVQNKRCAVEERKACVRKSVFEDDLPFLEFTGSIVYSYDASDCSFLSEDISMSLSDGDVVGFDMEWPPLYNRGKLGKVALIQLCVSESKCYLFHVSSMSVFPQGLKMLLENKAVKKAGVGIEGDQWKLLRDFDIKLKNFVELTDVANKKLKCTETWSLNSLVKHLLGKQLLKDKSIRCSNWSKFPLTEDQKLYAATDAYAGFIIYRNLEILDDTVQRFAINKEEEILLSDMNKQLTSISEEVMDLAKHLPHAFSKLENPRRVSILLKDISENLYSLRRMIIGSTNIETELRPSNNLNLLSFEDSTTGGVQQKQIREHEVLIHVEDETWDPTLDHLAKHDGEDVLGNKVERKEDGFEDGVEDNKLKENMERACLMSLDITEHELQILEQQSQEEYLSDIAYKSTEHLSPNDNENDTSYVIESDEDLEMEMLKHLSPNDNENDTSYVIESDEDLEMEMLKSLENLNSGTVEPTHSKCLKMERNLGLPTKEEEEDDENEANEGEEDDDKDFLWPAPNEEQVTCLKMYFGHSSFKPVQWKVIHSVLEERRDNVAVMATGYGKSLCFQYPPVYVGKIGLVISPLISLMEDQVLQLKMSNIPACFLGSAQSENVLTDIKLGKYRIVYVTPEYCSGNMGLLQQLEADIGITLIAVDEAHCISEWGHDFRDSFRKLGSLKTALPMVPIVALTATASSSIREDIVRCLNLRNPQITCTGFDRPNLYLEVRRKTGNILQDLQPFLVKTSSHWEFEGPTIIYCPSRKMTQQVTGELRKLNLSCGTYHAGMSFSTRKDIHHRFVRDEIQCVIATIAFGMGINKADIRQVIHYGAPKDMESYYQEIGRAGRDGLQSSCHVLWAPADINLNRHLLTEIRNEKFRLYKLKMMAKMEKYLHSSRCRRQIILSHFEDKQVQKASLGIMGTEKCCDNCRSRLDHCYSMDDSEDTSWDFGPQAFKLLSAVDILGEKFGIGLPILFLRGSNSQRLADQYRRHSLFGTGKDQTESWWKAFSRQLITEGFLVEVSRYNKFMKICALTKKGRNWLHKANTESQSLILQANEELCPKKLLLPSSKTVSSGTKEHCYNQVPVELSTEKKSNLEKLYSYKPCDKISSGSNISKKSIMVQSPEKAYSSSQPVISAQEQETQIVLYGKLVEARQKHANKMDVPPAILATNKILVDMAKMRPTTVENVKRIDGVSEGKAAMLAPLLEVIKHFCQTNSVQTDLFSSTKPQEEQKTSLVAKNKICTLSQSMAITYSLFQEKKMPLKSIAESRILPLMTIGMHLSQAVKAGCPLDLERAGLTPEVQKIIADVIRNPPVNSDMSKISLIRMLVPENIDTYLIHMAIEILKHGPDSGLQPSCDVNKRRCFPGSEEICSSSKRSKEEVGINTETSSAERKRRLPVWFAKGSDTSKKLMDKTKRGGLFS
Chain of Cytochrome P450 2C19 (Homo sapiens) (P33261 whole entry, looked up): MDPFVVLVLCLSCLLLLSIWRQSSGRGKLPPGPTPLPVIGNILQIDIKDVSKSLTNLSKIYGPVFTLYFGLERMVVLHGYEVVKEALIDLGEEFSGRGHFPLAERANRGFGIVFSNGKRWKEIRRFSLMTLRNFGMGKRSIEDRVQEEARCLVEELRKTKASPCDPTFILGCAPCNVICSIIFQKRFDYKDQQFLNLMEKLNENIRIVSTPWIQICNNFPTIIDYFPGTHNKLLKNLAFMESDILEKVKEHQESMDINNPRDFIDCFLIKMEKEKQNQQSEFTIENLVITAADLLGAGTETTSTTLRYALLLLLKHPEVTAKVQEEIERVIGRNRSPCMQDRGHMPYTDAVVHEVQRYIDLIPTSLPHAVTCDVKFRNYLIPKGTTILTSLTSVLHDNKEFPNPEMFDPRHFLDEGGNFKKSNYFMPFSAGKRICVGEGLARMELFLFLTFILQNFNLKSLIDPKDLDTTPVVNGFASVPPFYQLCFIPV

Regarding `c1ccc2c(C[n+]3csc4ccccc43)cccc2c1`, in [1], the Potency was 10 µM (active). Further, the Potency result in test [2] is “inactive”.

Take `Cc1cccc(CS(=O)(=O)c2ncc(Cl)c(C(=O)Nc3ccc(F)cc3)n2)c1`: in test [2], the Potency is 5.17 µM (active).

Regarding `COc1ccc(OC)c(-c2c3cc(O)c(=O)cc-3oc3cc(O)c(O)cc23)c1`, the Potency in test [1] is 8.91 µM (active); in test [3], 32.6 µM (active).

Consider `CCC/C=C(\CCC)C(NC(=O)CCc1ccccc1)c1ccc(C(F)(F)F)cc1` (stereo not given), for which the call in test [4] was inactive.

On to `CC(=O)N(C1=C(Cl)C(=O)c2ccccc2C1=O)c1ccc(C(=O)O)cc1`, for which the Potency is 3.55 µM (active) in [1], 20.6 µM (active) in test [2], 67 µM (active) in test [5] and 26.9 µM (active) in test [8]. Besides, the Potency result in test [6], in [7] and in test [9] was “inactive” throughout.

Take `COC(=O)/C=C\C(=O)Nc1cccc([N+](=O)[O-])c1`: the Potency in test [2] is 14.6 µM (active). The Potency entry in test [6], in test [7] and in test [9] was “inactive” throughout.

Regarding `CSc1nnc(NC(=O)c2nc(S(=O)(=O)Cc3ccc(C)cc3)ncc2Cl)s1`, the Potency entry in test [1] was “inactive”. Further, the Potency in test [2] was 5.8 µM (active).

For the compound `COc1ccc(CS(=O)/C(Cl)=C(/Cl)C(=O)Nc2ccc(OC)nc2)cc1` (stereo not given), the Potency in test [2] was 0.731 µM (active).

With `COc1cc([C@@H]2c3cc4c(cc3[C@@H](O[C@@H]3O[C@H]5CO[C@H](C)O[C@H]5[C@H](O)[C@@H]3O)[C@H]3COC(=O)[C@H]23)OCO4)cc(OC)c1OP(=O)(O)O`, the Potency result in test [10] is “inactive”.

Turning to `COC(=O)[C@@]1(Cc2ccc(OC)cc2)[C@H]2c3cc(C(=O)N4CCCC4)n(CCCNc4ncc(C(F)(F)F)cc4Cl)c3C[C@H]2CN1C(=O)c1ccccc1`, in [4], the outcome was inactive. Besides, the Potency in test [11] was 7.94 µM (active); in test [13] it was 3.16 µM (active). The Potency entry in [12] was “inactive”.

With `CCCCS(=O)(=O)c1oc(-c2cccs2)nc1S(=O)(=O)c1ccccc1`, the Potency in [2] is 5.8 µM (active).

Consider `O=C(/C=C/c1ccc(Cl)cc1Cl)c1cccnc1`, for which, in [2], the Potency result was “inactive”.

Consider `CCOC(=O)c1sc(=S)n2c1[nH]c(=O)c1ccc(C(=O)OC)cc12`, for which the Potency in test [1] was 10 µM (active). For the same compound, the Potency result in test [2] was “inactive”.

For `O=c1cc(CO)oc(C(Nc2cccc(C(F)(F)F)c2)c2ccccn2)c1O` (stereo not given), the Potency entry in [1] and in [2] was “inactive” each time.

For `COC(=O)[C@@]1(Cc2ccc(OC)cc2)[C@H]2c3cc(C(=O)N(C)C)n(Cc4ccccc4)c3C[C@H]2CN1C(=O)c1ccccc1`, the outcome in [4] was inactive.

Consider `CCOC(=O)c1sc(NC(=O)CSc2nc(C)cc(C(F)(F)F)n2)c(C#N)c1C`, for which, in test [2], the Potency result is “inactive”.

In the case of `Cc1cccc(Oc2c([N+](=O)[O-])c(=O)n(C)c3ccccc23)c1`, the Potency result in test [2] was “inactive”.

As for `C=CCOc1ccc(/C=C2/C(=O)ON=C2C)cc1OCC`, the Potency entry in test [2] is “inactive”.

With `CCCC/C=C/C(NC(=O)CCc1ccccc1)c1ccccc1` (stereo not given), in test [4], the compound was called inactive.

For `CCOC(=O)N1CCN(C(c2cccnc2)c2ccc3cccnc3c2O)CC1` (stereo not given), in test [2], the Potency entry is “inactive”.

For the compound `COC(=O)[C@H]1[C@@H]2C[C@H]3c4[nH]c5ccccc5c4CCN3C[C@@H]2CC[C@@H]1O`, in [4], the result was inactive.

On to `O=[N+]([O-])/C=C/c1ccc2c(ccn2Cc2ccccc2)c1`, for which the Potency in [2] was 18.4 µM (active).

As for `Cc1cccc(C)c1N(CCCc1cccnc1)C(=O)[C@@H](C)N`, in test [10], the Potency entry is “inactive”.

Turning to `CCOc1ccc(N(Cc2ccccc2)C(=O)c2nc(S(C)(=O)=O)ncc2Cl)cc1`, the Potency in [2] was 20.6 µM (active).

With `CN(C)N=Nc1ccc2nc[nH]c2c1`, the Potency result in [1] and in test [2] was “inactive” each time.

For `O=C(/C=C/c1ccccc1)c1ccccc1O`, the Potency entry in test [2] is “inactive”.

As for `COC(=O)[C@@]1(Cc2ccc(OC)cc2)[C@H]2c3cc(C(=O)N4CCCC4)n(Cc4ccc(C)o4)c3C[C@H]2CN1C(=O)c1ccccc1`, in test [4], the compound was called inactive.

For the compound `CC1(C)C(C(=O)O)N2C(=O)CC2S1(=O)=O` (stereo not given), the Potency result in test [10] was “inactive”.

Regarding `O=C1OC2C(O)C(O)OC2C1O` (stereo not given), the Potency result in [10] was “inactive”.

With `CC(=O)C1(O)CCC2C3CC(C)C4=CC(=O)CCC4(C)C3CCC21C` (stereo not given), the Potency entry in test [10] was “inactive”.

`COc1cc(/C=C/C(=O)O[C@H]2CC[C@]34C[C@]35CC[C@]3(C)[C@@H]([C@H](C)CCC=C(C)C)CC[C@@]3(C)C5CCC4C2(C)C)ccc1O` (stereo not given in full): the Potency result in test [10] was “inactive”.

As to `CC(C)(C)CC(=O)OCC(=O)[C@@]12OC(C)(C)O[C@@H]1C[C@H]1[C@@H]3CCC4=CC(=O)C=C[C@]4(C)[C@@]3(F)[C@@H](O)C[C@]12C`, the Potency entry in test [10] was “inactive”.

In the case of `CCC[C@]1(CCc2ccccc2)CC(O)=C([C@H](CC)c2cccc(NS(=O)(=O)c3ccc(C(F)(F)F)cn3)c2)C(=O)O1`, the Potency result in [10] was “inactive”.

With `C[C@@H]1O[C@@]2(CS1)CN1CCC2CC1`, in test [10], the Potency entry is “inactive”.

Consider `O=CC(O)C(O)C(O)C(O)CO` (stereo not given), for which the Potency entry in [10] was “inactive”.

Regarding `O=C(O)/C=C(/CC(=O)O)C(=O)O`, in [10], the Potency result was “inactive”.

For the compound `CCOC(=O)CCC(=O)OC1C(OC2C(C)C(OC3CC(C)(OC)C(O)C(C)O3)C(C)C(=O)OC(CC)C(C)(O)C(O)C(C)C(=O)C(C)CC2(C)O)OC(C)CC1N(C)C` (stereo not given), the Potency result in [10] is “inactive”.

Source of the values: PubChem BioAssay (NCATS).
